Measured values: publication PMC4552634, “A New Set of Chemical Starting Points with Plasmodium falciparum Transmission-Blocking Potential for Antimalarial Drug Discovery” (PLoS ONE, 2015)
The whole screen tested about 13,000 compounds, of which about 3,200 (25%) showed an effect of 50% or more. The list shows a part of the results.

These compounds were tested on P. falciparum stage V gametocytes. Conditions: 48 h, 5 µM; inhibitor.
Design: BacTiter-Glo ATP luminescence viability of purified stage V gametocytes in 384-well plates, per cent inhibition versus DMSO

Compound	% Inhibition [%]
Oc1cccc(Nc2nc(NCc3ccccc3)c3ccccc3n2)c1 [TCMDC-125640]	36.33
COc1ccc(-c2ccc(Nc3cccc(S(=O)(=O)CCN4CCC(CCN(C)C)CC4)c3)nc2)cn1 [TCMDC-134376]	26.53
COc1ccc2nc3cc(Cl)ccc3c(NCCN(C)C)c2c1 [TCMDC-139093]	54.53
COc1cc(-c2cc(-c3ccc(OCCN(C)C)cc3)[nH]c2-c2ccncc2)ccc1Cl [TCMDC-141251]	-2.677
COc1cccc(Nc2nccc(NCC(O)c3cccc(C(F)(F)F)c3)n2)c1 (centres unmarked) [TCMDC-136584]	27.05
COc1ccc(NC(=O)C2c3ccccc3C(=O)N(CC(C)C)C2c2cccs2)cc1OC (centres unmarked) [TCMDC-125289]	95.75
O=C(/C=C/c1ccc(Cl)c(Cl)c1)NCCCCCN1CCC(NC(=O)c2cc(Cl)ccc2F)CC1 [TCMDC-135870]	-52.06
CCN1CCC(NCc2ccc(-c3ccc(Cl)s3)cc2)CC1 [TCMDC-141263]	93.74
CC(C)c1ccc(OCC(O)CN(CCN2CCOCC2)C(=O)Nc2ccc(Br)cc2)cc1 (stereo not drawn) [TCMDC-141492]	-0.3608
Cc1ccc2c(N/N=C/c3ccccc3[N+](=O)[O-])cc(C)nc2c1 [TCMDC-142071]	26.69
O=C(c1ccc(OCCn2ccnc2)cc1)N1CCC(c2ccc(Br)cc2)C1 (centres unmarked) [TCMDC-134837]	38.05
Cc1nc(N)nc(N)c1-c1ccc(Br)c([N+](=O)[O-])c1 [TCMDC-138071]	1.652
Cc1ccccc1N1CCN(c2ncc(C(=O)NC3CC3)cc2Cl)CC1 [TCMDC-134602]	6.226
COc1ccc(CNC(=O)c2cnc3c(O)cccc3c2Nc2cccc(NC(=O)c3ccc(-c4ccccc4)cc3)c2)cc1.O=C(O)C(F)(F)F [TCMDC-139611]	77.42
O=C(Nc1cccc(-c2ccc(-c3nc4ccc(F)cc4[nH]3)cc2)c1)c1ccncc1 [TCMDC-136961]	-22.91
O=C(NC1CCC(CCN2Cc3cccc(C(F)(F)F)c3C2)CC1)c1cccc(-c2cccnc2)c1 (centres unmarked) [TCMDC-139602]	-51.73
CC(C)N1CCN(C(=O)c2ccc(CN(C)CCCN3CCN(c4cccc(Cl)c4Cl)CC3)s2)CC1 [TCMDC-136526]	84.79
CN1CCN(c2ccc(-c3cc(-c4ccncc4)c(-c4ccc(Cl)c(O)c4)o3)cc2)CC1 [TCMDC-141308]	9.946
CCN(CC)CCOc1c(Cl)cc(Cl)cc1CNCCCNc1cc(=O)c2ccccc2[nH]1 [TCMDC-139684]	26.89
C[C@@H](Oc1cc(-n2cnc3ccc(NC(=O)NC(C)(C)C)cc32)sc1C(N)=O)c1ccccc1Cl [TCMDC-135806]	66.79
CN1CCN(c2ccc(Nc3c4ccccc4nc4ccccc34)cc2)CC1 [TCMDC-123912]	39.23
Cc1[nH]c2ccccc2c(=O)c1Br [TCMDC-137427]	12.8
CC(O)C1CCCCN1C(=O)c1cccc(-c2cccc(-c3nc4ccccc4[nH]3)c2)c1 (centres unmarked) [TCMDC-132313]	8.745
CCOc1cc2ccccc2cc1CNCCCCCCNCc1cc2ccccc2cc1OCC [TCMDC-137940]	69.35

Compound	% Inhibition [%]
Cc1cccc2nc(-c3ccc(-c4cccc(NC(=O)C(C)CN(C)C)c4)s3)[nH]c12 (centres unmarked) [TCMDC-137116]	33.05
CC(=O)Nc1ccc(COc2ccc(Nc3ccnc4cc(-c5ccccn5)ccc34)cc2)cc1 [TCMDC-138206]	116.6
C=CCOC(=O)N1CCC(CNCc2ccc(-c3cccc(-c4nc5cc(F)ccc5[nH]4)c3)cc2)C1.O=C(O)C(F)(F)F (stereo not drawn) [TCMDC-133044]	2.158
Fc1cccc2sc(Nc3nc(-c4ccccn4)cs3)nc12 [TCMDC-125542]	81.67
COc1ccc(O)c(Cc2cnc3nc(N)nc(N)c3c2C)c1 [TCMDC-137998]	-28.9
Clc1ccc(OCc2ccccc2)c(Cc2ccc(-c3nc4ccncc4[nH]3)o2)c1 [TCMDC-136651]	10.18
C=CCc1cc(Br)ccc1OCCCON1C(N)=NC(N)=NC1(C)C [TCMDC-131341]	13.45
Cc1cccc2nc(-c3ccc(-c4ccc(CN5CCN(c6ccncc6)CC5)cc4)s3)[nH]c12.O=C(O)C(F)(F)F [TCMDC-132912]	36.62
Cc1cnc(C(=O)Nc2ccc3c(c2)CCCN(Cc2c[nH]c4cnccc24)C3)cn1 [TCMDC-134846]	9.147
Cc1cc(-c2cccc(CNCc3ccc(F)cc3)c2)ccc1S(=O)(=O)NCCN1CCCC1 [TCMDC-132278]	105
COc1ccc2nc(C)cc(Nc3ccc(Cl)c(Cl)c3)c2c1 [TCMDC-124166]	19.57
CS(=O)(=O)c1ccc2nc(-c3cc(-c4cccc(F)c4)cnc3N)[nH]c2c1 [TCMDC-133134]	32.71
CCOCc1cnc(C)nc1CNC(=O)c1c(C)[nH]c2ccc(C)cc12 [TCMDC-125780]	11.26
COc1c(C2CCN(CCCCNC(=O)c3noc(-c4ccc(C#N)cc4)n3)CC2)ccc2c1CCCC2 [TCMDC-138814]	4.753
Cc1ccc(/C=C/C(=O)NCCCCCN2CCC(c3c[nH]c4ccccc34)CC2)cc1 [TCMDC-139236]	53.65
O=C(/C=C/c1ccc(Cl)c(Cl)c1)NCCCCCN1CCCN(C(=O)Nc2ccc(F)c(Cl)c2)CC1 [TCMDC-135755]	-45.85
O=C(c1cccc(-c2noc(C(F)(F)F)n2)c1)N1CCN(C(=O)c2ccc3cc[nH]c3c2)CC1 [TCMDC-132422]	0.1652
Cc1nc(-c2cccc(Nc3nccc(NCC(O)c4cccc(C(F)(F)F)c4)n3)c2)cs1 (centres unmarked) [TCMDC-136581]	-55.32
Nc1nnc(-c2ccc(Cl)c(Br)c2)c(N)n1 [TCMDC-137285]	-16.33
COc1cc(CNc2ccc(N3CCCC3)cc2)cc(Cl)c1OC [TCMDC-124518]	100.8
COc1ccc(-c2cccc(NC(=O)c3ccc(Cl)cc3)c2)cc1CN1CCCN(C)CC1 [TCMDC-132602]	-35
CCCCCCNCc1c(O)ccc2c(CNCCCCCC)c(O)ccc12 [TCMDC-137592]	-1.678
CN(C)CCCOc1ccc(CN2CC[C@H](NC(=O)c3ccc(Cl)c(Cl)c3)C2)cc1Br [TCMDC-140283]	16.89
